This passage reports composite z-score and z-score results from PubChem BioAssay.

Active and inactive are the calls of the source.

The subject of assay [1] is Plasmodium falciparum Sir2 (PF13_0152, Sir2A). Description: Plasmodium falciparum Sir2A binding compounds – biochemical, small-molecule microarray, 635 nm fluorescence, primary screen (AID 1098).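 Also: score merges spot fluorescence intensity with its signal-to-noise ratio.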 Conditions: fluorescence 635 nm, higher = more signal.
The nature of assay [2]: probe aDKK1 binding to arrayed compounds – biochemical, biotinylated probe, 635/667 nm fluorescence, primary screen (AID 1099).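 Also: score merges 667nm spot fluorescence with signal to noise across triplicate slides; reference of the scale not given here.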 Conditions: small-molecule microarray, higher = more signal.
A short description of assay [3]: probe aCHRDL2 binding to arrayed compounds – biochemical, biotinylated probe, 635/667 nm fluorescence, primary screen (AID 1100). Particulars: small-molecule microarray, higher = more signal.
Assay [4] is described as follows: change in splice reporter luminescence, either direction, cell-based, HEK293, spliceosome inhibition project, primary screen (AID 1101).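 Also: HEK293 cells carrying a splicing-competent luciferase reporter gene; test concentration not given here.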 Conditions: HEK293 splicing luciferase reporter, 24 h, higher = more signal, called active from +8 up or from −8 down. (In general: A reporter such as luciferase makes a cellular process visible.)
For assay [5], the target named is Fibroblast growth factor 10 (Homo sapiens) (UniProt O15520). Description: compounds binding fibroblast growth factor 10 – biochemical, small-molecule microarray, 635 nm fluorescence, primary screen (AID 1102). Conditions: FGF10 binding, fluorescence 635 nm, higher = more signal.
Assay [6] deals with glycogen synthase kinase-3 (GSK3A per assay name; protocol says GSK3B). The experiment in a line: compounds binding glycogen synthase kinase-3 – biochemical, small-molecule microarray, 635 nm fluorescence, GSK3A, primary screen (AID 1103). Also: the record names both GSK3A and GSK3B. Particulars: fluorescence 635 nm, higher = more signal.
Assay [7] has as its target Epidermal growth factor receptor (Homo sapiens) (UniProt P00533). Description: compounds binding epidermal growth factor receptor – biochemical, small-molecule microarray, 635 nm fluorescence, primary screen (AID 1104).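 Also: score merges 667 nm emission intensity with spot signal to noise over triplicate slides.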 Conditions: EGFR binding, higher = more signal.
The target of assay [8] is Follistatin-related protein 3 (Homo sapiens) (UniProt O95633). The experiment in a line: compounds binding follistatin-related protein 3 – biochemical, small-molecule microarray, 635 nm fluorescence, primary screen (AID 1105).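 Also: score merges emission near 667 nm and signal to noise per printed spot across three slides.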 Particulars: FSTL3 binding, higher = more signal.
Assay [9] concerns the target Dickkopf-related protein 1 (Homo sapiens) (UniProt O94907). Description: small molecules binding DKK1 protein – biochemical, small-molecule microarray, 635 nm fluorescence scan, primary screen (AID 1106).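 Also: score merges emission near 667 nm with signal to noise over three replicate slides.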 Conditions: higher = more signal.
For assay [10], the system named is Inhibin beta A chain (activin A). Description: small molecules binding activin A – biochemical, small-molecule microarray, 635 nm fluorescence scan, primary screen (AID 1107).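 Also: mouse activin A protein probed at 4.33 µg/mL on printed slides; score merges bound-protein fluorescence near 667 nm with spot signal-to-noise.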 Conditions: INHBA, higher = more signal.

Sequence of Epidermal growth factor receptor (Homo sapiens) (P00533 whole entry, looked up): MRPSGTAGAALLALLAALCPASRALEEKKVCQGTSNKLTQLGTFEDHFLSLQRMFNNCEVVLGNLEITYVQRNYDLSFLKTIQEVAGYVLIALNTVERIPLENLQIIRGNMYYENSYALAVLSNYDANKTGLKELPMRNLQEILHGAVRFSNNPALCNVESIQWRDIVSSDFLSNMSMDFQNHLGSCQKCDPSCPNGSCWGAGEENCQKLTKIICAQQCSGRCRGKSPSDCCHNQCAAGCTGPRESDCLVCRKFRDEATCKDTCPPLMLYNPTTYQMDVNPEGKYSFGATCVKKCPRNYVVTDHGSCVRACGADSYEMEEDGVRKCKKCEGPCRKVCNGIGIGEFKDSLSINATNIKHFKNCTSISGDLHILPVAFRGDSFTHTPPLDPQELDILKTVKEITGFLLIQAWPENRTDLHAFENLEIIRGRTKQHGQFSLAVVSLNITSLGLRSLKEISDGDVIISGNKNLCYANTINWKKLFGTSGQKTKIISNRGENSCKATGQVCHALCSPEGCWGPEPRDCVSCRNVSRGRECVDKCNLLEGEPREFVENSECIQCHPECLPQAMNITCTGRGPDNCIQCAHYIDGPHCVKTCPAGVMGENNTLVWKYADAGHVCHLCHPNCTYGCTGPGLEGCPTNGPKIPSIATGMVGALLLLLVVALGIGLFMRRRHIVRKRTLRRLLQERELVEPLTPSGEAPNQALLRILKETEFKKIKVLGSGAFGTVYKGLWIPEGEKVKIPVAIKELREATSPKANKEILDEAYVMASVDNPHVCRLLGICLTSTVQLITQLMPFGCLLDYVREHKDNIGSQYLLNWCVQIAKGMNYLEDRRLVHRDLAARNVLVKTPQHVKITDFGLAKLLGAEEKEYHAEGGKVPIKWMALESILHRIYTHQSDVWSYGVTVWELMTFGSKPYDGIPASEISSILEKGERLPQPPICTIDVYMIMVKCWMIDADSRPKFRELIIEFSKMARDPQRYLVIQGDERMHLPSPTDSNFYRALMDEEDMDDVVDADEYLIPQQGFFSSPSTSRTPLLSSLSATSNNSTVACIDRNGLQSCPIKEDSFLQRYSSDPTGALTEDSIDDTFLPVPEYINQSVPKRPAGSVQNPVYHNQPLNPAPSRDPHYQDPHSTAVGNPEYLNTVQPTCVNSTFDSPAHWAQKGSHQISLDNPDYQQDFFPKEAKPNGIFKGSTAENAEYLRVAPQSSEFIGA
Sequence of Dickkopf-related protein 1 (Homo sapiens) (O94907 whole entry, looked up): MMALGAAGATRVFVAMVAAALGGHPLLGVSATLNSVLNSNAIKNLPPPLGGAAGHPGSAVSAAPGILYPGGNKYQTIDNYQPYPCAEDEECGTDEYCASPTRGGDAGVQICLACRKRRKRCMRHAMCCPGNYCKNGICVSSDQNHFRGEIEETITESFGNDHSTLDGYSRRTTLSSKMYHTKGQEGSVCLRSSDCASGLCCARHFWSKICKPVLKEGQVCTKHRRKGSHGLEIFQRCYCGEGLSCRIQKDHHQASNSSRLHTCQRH
Sequence of Follistatin-related protein 3 (Homo sapiens) (O95633 whole entry, looked up): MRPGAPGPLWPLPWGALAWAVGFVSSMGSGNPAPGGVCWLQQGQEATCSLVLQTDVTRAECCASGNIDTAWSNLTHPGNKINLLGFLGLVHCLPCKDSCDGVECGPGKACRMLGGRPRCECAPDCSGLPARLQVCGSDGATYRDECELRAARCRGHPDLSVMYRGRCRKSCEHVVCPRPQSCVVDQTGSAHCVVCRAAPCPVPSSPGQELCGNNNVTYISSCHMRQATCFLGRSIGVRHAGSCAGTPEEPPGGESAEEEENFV
Sequence of Fibroblast growth factor 10 (Homo sapiens) (O15520 whole entry, looked up): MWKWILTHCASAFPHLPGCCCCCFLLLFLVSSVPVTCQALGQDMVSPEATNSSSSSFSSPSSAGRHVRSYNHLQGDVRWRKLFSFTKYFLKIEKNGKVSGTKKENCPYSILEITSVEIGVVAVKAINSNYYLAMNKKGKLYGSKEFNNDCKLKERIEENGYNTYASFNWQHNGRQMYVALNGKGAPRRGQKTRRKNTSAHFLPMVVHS

Take `CCN1C(=O)[C@H]2[C@H]3[C@H](O)[C@H](O)CC(=NNC(=O)OCc4ccccc4)[C@@H]3CC[C@H]2C1=O`: the composite z-score in [1] is -0.16; in [2], 0.118; in assay [3] it was 0.78; in [5], -0.163; in [6], -0.612; in assay [7], -0.241. Moreover, the composite z-score in [8] is -0.0709; in assay [9], 0.131; in assay [10], -0.291. In addition, the z-score in [4] is -0.176 (inactive).

Take `CO[C@@H](C(C)C)[C@@H](C)C1OC(=O)CC1O` (stereo not given in full): the composite z-score is -0.595 in assay [1]; -0.148 in [2]; -0.0917 in assay [3]; -0.114 in [5]; -0.051 in assay [6]; -0.57 in assay [7]. Moreover, the composite z-score is -0.552 in assay [8], -0.166 in assay [9] and 0.253 in [10]. Further, in assay [4], the z-score was 0.94 (inactive).

As for `C=CC[C@@H]1C=C[C@H](ON=C2C[C@@H](O)[C@@H](O)[C@@H]3[C@@H]4C(=O)N(CC)C(=O)[C@@H]4CC[C@@H]23)[C@@H](CO)O1`, the composite z-score in [1] was -0.487; in assay [2], -0.428; in assay [3], -0.562; in assay [5], 0.156; in [6], -0.653; in [7], -0.0239. The composite z-score in [8] was -0.339; in assay [9], 0.106; in assay [10] it was 0.535. Further, in assay [4], the z-score is -1.2 (inactive).

With `CC(C)CON=C1[C@H]2CCn3c(=O)n(C)c(=O)n3[C@H]2[C@H](O)[C@@H]2O[C@H]12`, the composite z-score was 0.59 in [1]; -0.339 in [2]; -0.507 in assay [3]; 0.401 in [5]; 0.481 in assay [6]; 0.377 in [7]. Besides, the composite z-score in [8] turned out to be 0.703; in assay [9], 0.708; in assay [10], 0.283. Further, the z-score in [4] was 0.253 (inactive).

On to `CCOC(=O)CCN1C(=O)[C@H]2[C@H]3[C@H](O)[C@H](O)CC(=NNC(=O)OCc4ccc(OC)cc4)[C@H]3CC[C@H]2C1=O`, for which the composite z-score in assay [1] was 0.14; in assay [2], 0.127; in [3], 0.0124; in [5], -0.186; in assay [6], 0.071; in [7], 0.459. For the same molecule, the values for the composite z-score in assay [8], in assay [9] and in assay [10] were 0.449, 0.132 and 0.747, respectively. In assay [4], the z-score is -0.352 (inactive).

As to `COc1ccc(OC[C@@H](CO)OC)cc1`, the composite z-score in assay [1] is -0.276; in assay [2] it was -0.233; in [3], -0.401; in assay [5], 0.428; in assay [6], 0.405; in assay [7] it was 0.202. Besides, the results for the composite z-score in assay [8], in [9] and in assay [10] were 0.475, 0.321 and 0.512, respectively. For the same molecule, in [4], the z-score is 1.18 (inactive).

As for `O=C1C[C@@H](O)[C@@H](O)[C@@H]2[C@@H]3C(=O)N(c4ccc(F)cc4F)C(=O)[C@@H]3CC[C@H]12`, the composite z-score in assay [1] is 0.88; in assay [2], -0.0704; in assay [3] it was -0.511; in assay [5] it was 0.514; in assay [6] it was 0.662; in assay [7], 0.394. In addition, the composite z-score in assay [8] was 0.638; in assay [9], 0.597; in assay [10], 0.148. The z-score in assay [4] was 0.759 (inactive).

As for `CCOC(=O)[C@H](Cc1ccccc1)NC(=O)CCC1CC(OC(=O)NCc2cccc3ccccc23)CC2(CCCC(COC(=O)NCC3CCCCC3)O2)O1` (stereo not given in full), the composite z-score in [1] was 0.889; in assay [2], -0.21; in [3] it was -0.53; in [5], 0.781; in assay [6], 0.805; in assay [7], 0.604. Also, the composite z-score in [8] was found to be 0.872; in [9], 0.795; in assay [10], 0.381. Moreover, the z-score in [4] is -0.815 (inactive).

Regarding `O=C1C2=CC[C@H]3C(=O)N(C[C@@H]4CCCO4)C(=O)[C@H]3[C@H]2[C@H](O)[C@@H]2O[C@H]12`, the composite z-score was 1.22 in assay [1]; -0.28 in assay [2]; -0.594 in [3]; 0.364 in assay [5]; 0.443 in assay [6]; 0.259 in assay [7]. In addition, the composite z-score is -0.191 in assay [8], -0.0034 in assay [9] and -0.277 in assay [10]. For the same molecule, the z-score in assay [4] is -1.47 (inactive).

For the molecule `CC(C)=NOC(C)CN1CCCCc2nc(C)c(C)cc21` (stereo not given), the composite z-score in [1] is 0.284; in [2], -0.261; in assay [3], -0.331; in [5], 0.151; in assay [6] it was 0.0285; in [7], 0.468. The composite z-score was 0.473 in assay [8], 0.619 in assay [9] and 1.04 in assay [10]. For the same molecule, in assay [4], the z-score is 0.19 (inactive).

Turning to `CSCC[C@@H]1NC(=O)CC=C[C@@H](C)COC(=O)[C@H](C)COC1=O`, the composite z-score in [1] was 0.926; in assay [2], -0.641; in [3], -2.03; in [5], 1.49; in [6] it was 0.781; in assay [7] it was 1.67. In addition, the figures for the composite z-score in assay [8], in assay [9] and in assay [10] were 1.23, 2.31 and -2.83, respectively. For the same molecule, the z-score in assay [4] is -0.841 (inactive).

Take `C[C@@H](c1ccccc1)N1C(=O)[C@H]2[C@H]3[C@H](O)[C@H](O)CC(=NNC(=O)OCc4ccccc4)[C@@H]3CC[C@H]2C1=O`: the composite z-score in assay [1] was 0.404; in assay [2], -0.657; in assay [3] it was -1.57; in assay [5], -0.0948; in [6], 1.25; in assay [7] it was 0.845. The composite z-score in assay [8] worked out at 1.5; in assay [9], 1.94; in assay [10], 1.56. Besides, the z-score in [4] is 0.574 (inactive).
